Out of some 39,000 compounds screened, about 3,300 (8.5%) were called active. The full list was thinned out, with actives kept by preference.
tested on: HepG2; assay: cytotoxicity call (relative viability < 0.9); conditions: 10 µM

SMILES	cytotoxicity call
Nc1cc(=O)nc(N)[nH]1	inactive
COC(=O)c1ccc(O)c(O)c1	inactive
COc1ccc(S(=O)(=O)N[C@H]2CC[C@@H](CCNC(=O)CN3CCOCC3)O[C@@H]2CO)cc1	inactive
C[C@@H]1CN([C@H](C)CO)C(=O)c2cc(NC(=O)NC3CCCCC3)ccc2O[C@@H](C)CCCCO[C@H]1CN(C)S(=O)(=O)c1ccc(F)cc1	inactive
C[C@@H]1CN([C@H](C)CO)C(=O)c2cccc(NC(=O)Nc3ccc(C(F)(F)F)cc3)c2O[C@@H]1CN(C)C(=O)Nc1ccc2c(c1)OCO2	inactive
C[C@@H]1CN([C@@H](C)CO)C(=O)c2cc(C#CC3(O)CCCC3)cnc2O[C@@H]1CN(C)S(C)(=O)=O	inactive
O=C(CS(=O)(=O)c1cccc2nsnc12)N1CC(=O)N(CCc2ccccc2)C(=O)C1	inactive
COc1ccccc1NC(=O)N(C)C[C@@H]1Oc2ncc(C#CCN(C)C)cc2C(=O)N([C@@H](C)CO)C[C@H]1C	active
Cc1ccc(S(=O)(=O)N(C)C[C@@H]2Oc3ccc(NC(=O)C4CC4)cc3CC(=O)N([C@@H](C)CO)C[C@@H]2C)cc1	active
C[C@@H]1CN([C@@H](C)CO)C(=O)CCCn2nncc2CO[C@H]1CN(C)Cc1ccc2c(c1)OCCN2C	inactive
COc1ccc(S(=O)(=O)Nc2ccc3c(c2)CC(=O)N([C@@H](C)CO)C[C@H](C)[C@@H](CN(C)Cc2ccc(Oc4ccccc4)cc2)O3)cc1	active
C[C@@H]1CCCCO[C@H](CN(C)S(=O)(=O)c2ccc(F)cc2)[C@H](C)CN([C@H](C)CO)C(=O)c2cc(NC(=O)NC3CCCCC3)ccc2O1	inactive
COc1ccc(S(=O)(=O)Nc2ccc3c(c2)C(=O)N([C@H](C)CO)C[C@H](C)[C@@H](CN(C)Cc2ccc4c(c2)OCO4)OCCCC[C@@H](C)O3)cc1	inactive
C[C@@H]1CCCCO[C@@H](CN(C)C(=O)NC2CCCCC2)[C@@H](C)CN([C@H](C)CO)C(=O)c2cc(NS(=O)(=O)c3ccc(F)cc3)ccc2O1	inactive
COc1ccc(NC(=O)Nc2cccc3c2O[C@@H](CN(C)Cc2ccc(Oc4ccccc4)cc2)[C@@H](C)CN([C@H](C)CO)C3=O)cc1	active
C[C@@H]1CN([C@@H](C)CO)C(=O)c2cccc(NS(=O)(=O)c3ccccc3)c2O[C@@H]1CN(C)Cc1ccc(Oc2ccccc2)cc1	inactive
CC(=O)OC1CCC2(C)C(CC(OC(C)=O)C3(C)C2CCC2(C)C(c4ccoc4)OC(=O)C4OC423)C1(C)C (stereo not drawn) [3beta-ACETOXYDEOXODIHYDROGEDUNIN ]	inactive
C[C@H]1CN([C@@H](C)CO)C(=O)c2cccc(NC(=O)Nc3ccc(C(F)(F)F)cc3)c2O[C@H]1CN(C)Cc1ccc(C(=O)Nc2ccccc2N)cc1	inactive
COc1cccc(S(=O)(=O)Nc2ccc3c(c2)[C@@H]2C[C@@H](CC(=O)NCc4ccccc4F)O[C@H](CO)[C@@H]2O3)c1	inactive
C[C@@H]1CN([C@@H](C)CO)C(=O)c2cc(NC(=O)Nc3ccc(F)cc3)ccc2O[C@@H]1CN(C)S(C)(=O)=O	inactive
C[C@@H]1CCCCO[C@H](CN(C)C(=O)Nc2ccc(F)cc2)[C@@H](C)CN([C@H](C)CO)C(=O)c2cc(NS(=O)(=O)c3cccs3)ccc2O1	inactive
CC(=O)O[C@H]1CC[C@]2(C)[C@H]3CC[C@@]4(C)[C@H](c5ccoc5)OC(=O)[C@H]5O[C@]54[C@]3(C)[C@H](OC(C)=O)C[C@H]2C1(C)C	inactive
C[C@H]1CN([C@@H](C)CO)C(=O)c2cccc(NC(=O)Nc3cccc4ccccc34)c2O[C@@H]1CN(C)C(=O)Nc1ccc(C(F)(F)F)cc1	active

SMILES	cytotoxicity call
C[S+](CC[C@H](N)C(=O)O)C[C@H]1O[C@@H](n2cnc3c(N)ncnc32)[C@H](O)[C@@H]1O (some centres undefined)	inactive
COc1ccc(CN(C)C[C@@H]2OCCCC[C@H](C)Oc3ccc(NC(=O)Nc4ccc(C(F)(F)F)cc4)cc3C(=O)N([C@@H](C)CO)C[C@H]2C)cc1	active
C[C@H](CO)N1C[C@H](C)[C@@H](CN(C)CC2CCCCC2)Oc2ccc(NC(=O)CCCCCC(=O)Nc3ccccc3N)cc2C1=O	active
CC12CCC3c4ccc(O)cc4CCC3C1CCC2=O (centres undefined)	inactive
COc1ccccc1CNC(=O)C[C@H]1C[C@@H]2c3cc(NC(=O)NC4CCCC4)ccc3O[C@@H]2[C@H](CO)O1	inactive
COc1ccc(CN(C)C[C@@H]2OCCCC[C@@H](C)Oc3ccc(NS(=O)(=O)c4ccc(OC)cc4)cc3C(=O)N([C@@H](C)CO)C[C@H]2C)cc1	inactive
C[C@@H]1CN([C@@H](C)CO)C(=O)Cc2cc(NC(=O)c3ccncc3)ccc2O[C@H]1CN(C)Cc1ccc(Oc2ccccc2)cc1	active
O=C(O)COCC(=O)NCc1ccco1	inactive
C[C@@H]1CN([C@H](C)CO)C(=O)c2cccc(NC(=O)c3ccncc3)c2O[C@@H]1CN(C)Cc1ccc2c(c1)OCO2	inactive
COc1ccc(NC(=O)N(C)C[C@@H]2Oc3ccc(NS(=O)(=O)c4cn(C)cn4)cc3C(=O)N([C@H](C)CO)C[C@H]2C)cc1	inactive
C[C@@H]1CCCCO[C@H](CN(C)Cc2ccc(Cl)c(Cl)c2)[C@@H](C)CN([C@@H](C)CO)C(=O)c2cc(NC(=O)Nc3ccccc3)ccc2O1	inactive
CC1(C)OC2CC(=O)OCC23C1CC(=O)C1(C)C3CCC2(C)C(c3ccoc3)OC(=O)C3OC321 (centres undefined)	inactive
CC(C)NC(=O)N(C)C[C@H]1Oc2ccc(NC(=O)CCC(F)(F)F)cc2CC(=O)N([C@H](C)CO)C[C@@H]1C	inactive
COc1ccc([Si](C)(C)[C@H]2[C@H](CC(=O)N(CCO)Cc3ccccc3)O[C@@]3(C(=O)N(Cc4ccc(N5CCC5=O)cc4)c4ccccc43)[C@@H]2C)cc1	inactive
CCCCNc1ccccc1	inactive
Nc1nc(=O)c2c([nH]1)NCC(CNc1ccc(C(=O)NC(CCC(=O)O)C(=O)O)cc1)=N2 (centres undefined)	inactive
C[C@@H]1CCCCO[C@@H](CN(C)Cc2ccncc2)[C@H](C)CN([C@H](C)CO)C(=O)c2cc(NC(=O)C3CCCCC3)ccc2O1	inactive
COC(=O)[C@H]1CCNCCC1=O	inactive
C[C@@H]1CCCCO[C@@H](CN(C)Cc2ccc(Cl)c(Cl)c2)[C@@H](C)CN([C@@H](C)CO)C(=O)c2cc(NC(=O)C3CCCCC3)ccc2O1	inactive
C[C@@H]1CCCCO[C@H](CN(C)C(=O)Nc2ccc(C(F)(F)F)cc2)[C@@H](C)CN([C@H](C)CO)C(=O)c2cc(NS(=O)(=O)c3ccc(Cl)cc3)ccc2O1	inactive
C[C@@H]1CN([C@H](C)CO)C(=O)c2cccc(NC(=O)Nc3ccc4c(c3)OCO4)c2O[C@@H]1CN(C)Cc1ccc(-c2ccccc2)cc1	inactive
C[C@H](CO)N1C[C@H](C)[C@@H](CN(C)C(=O)CCN2CCCCC2)Oc2ncc(C#Cc3ccccc3)cc2C1=O	inactive
COCC(=O)Nc1ccc2c(c1)C(=O)N(C)C[C@H](OC)[C@@H](C)CN(C(=O)Cc1ccccn1)[C@@H](C)CO2	inactive

SMILES	cytotoxicity call
COCC(=O)N(C)C[C@@H]1Oc2cc(C#Cc3ccccc3)ccc2S(=O)(=O)N([C@H](C)CO)C[C@@H]1C	inactive
CCc1nc(N)nc(N)c1-c1ccc(Cl)cc1	active
C[C@H](CO)N1C[C@H](C)[C@@H](CN(C)Cc2ccc(-c3ccccc3)cc2)Oc2ccc(NS(=O)(=O)c3ccc(F)cc3)cc2CC1=O	active
Cc1noc(C)c1NC(=O)Nc1ccc2c(c1)CC(=O)N([C@@H](C)CO)C[C@@H](C)[C@@H](CN(C)Cc1ccc(C(=O)Nc3ccccc3N)cc1)O2	inactive
O=C(O)C12CC(C1)C2	inactive
C[C@H]1CN([C@@H](C)CO)C(=O)c2cc(NC(=O)CCCN(C)C)ccc2O[C@@H]1CN(C)Cc1ccc(Oc2ccccc2)cc1	active
CN1CCN(C(=O)C[C@H]2CC[C@H]3[C@@H](COc4ccc(NC(=O)c5ccc(F)c(F)c5)cc4C(=O)N3C)O2)CC1	inactive
Cc1ccc(NC(=N)N=C(N)N)c(C)c1	inactive
C[C@@H]1CN([C@H](C)CO)C(=O)Cc2cc(NC(=O)Nc3ccc4c(c3)OCO4)ccc2O[C@H]1CN(C)Cc1ccc(-c2ccccc2)cc1	inactive
CC(C)CC#Cc1ccc2c(c1)O[C@@H](CN(C)C(=O)C1CCOCC1)[C@H](C)CN([C@@H](C)CO)S2(=O)=O	inactive
Cc1ccc(S(=O)(=O)Nc2ccc3c(c2)CC(=O)N([C@@H](C)CO)C[C@@H](C)[C@@H](CN(C)S(=O)(=O)c2cn(C)cn2)O3)cc1	inactive
CC(C)(C)[S@](=O)N1Cc2cc(C(=O)N[C@@H]3CCN(Cc4ccccc4)C3)nc(-c3cccc(-c4cccnc4)c3)c2[C@@H]1CCO	inactive
Cc1noc(C)c1NC(=O)Nc1ccc2c(c1)C(=O)N([C@@H](C)CO)C[C@H](C)[C@H](CN(C)C(=O)Nc1ccc3c(c1)OCO3)OCCCC[C@H](C)O2	inactive
CO[C@H]1CN(C)C(=O)c2cc(NC(=O)Nc3ccccc3F)ccc2OC[C@@H](C)N(CCC(F)(F)F)C[C@@H]1C	inactive
CC(C)(C)c1ccc(NC(=O)c2ccc(C(C)(C)C)s2)cc1	inactive
CCC(NC(C)C)C(O)c1ccc(O)c(O)c1.CS(=O)(=O)O (centres undefined)	inactive
CC(C)CC#Cc1ccc2c(c1)O[C@@H](CN(C)C(=O)Cc1ccccn1)[C@@H](C)CN([C@@H](C)CO)S2(=O)=O	inactive
Cc1cccnc1[C@@H](NC(=O)C1CCN(Cc2ccc(Cl)c(Cl)c2)CC1)c1ccc(Cl)cc1	active
Cc1ccc(S(=O)(=O)N(C)C[C@H]2Oc3ccc(NS(=O)(=O)c4cn(C)cn4)cc3CC(=O)N([C@H](C)CO)C[C@@H]2C)cc1	inactive
C=CCOc1nc(NCC)nc(N(C)C)n1	inactive
C[C@@H]1CCCCO[C@H](CN(C)C(=O)Nc2cccc3ccccc23)[C@H](C)CN([C@H](C)CO)C(=O)c2cc(NS(=O)(=O)c3ccc(F)cc3)ccc2O1	active
C=CC[C@@H](CC(=O)N[C@@H](CO)Cc1ccccc1)C(=O)N1CCC[C@@H]1COC(=O)[C@@H](CC=C)NC(=O)OCC1c2ccccc2-c2ccccc21	inactive
C[C@@H]1CN([C@H](C)CO)S(=O)(=O)c2ccc(C#Cc3ccncc3)cc2O[C@@H]1CN(C)C(=O)C1CCOCC1	active
